Measured values taken from PubChem BioAssay (NCI).
Compounds without any hit were thinned out: in the full panel of roughly 79,000, 15% have a hit. Unmarked numbers belong to inactive results. Active and inactive are the calls of the source. Rule as the data show it: active = growth inhibition above about 70%; inactive = the rest.

What was measured:
[1] = NCI Yeast Anticancer Drug Screen. Data for the rad50 strain (AID 155);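 also: 0% = growth of vehicle-only cultures of the same strain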; conditions: S. cerevisiae rad50 strain growth inhibition, hits give high values
In short: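 Compounds were tested on a yeast strain with an engineered DNA damage repair alteration; the reported value is growth inhibition normalised to vehicle treatment.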

[2] = NCI Yeast Anticancer Drug Screen. Data for the mec2-1 strain (AID 157); conditions: S. cerevisiae mec2-1 strain, hits give high values
In short: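 mec2-1 yeast strain, carrying an alteration in DNA damage repair or cell cycle control, was exposed to compounds; growth inhibition was measured relative to vehicle-treated controls.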

[3] = NCI Yeast Anticancer Drug Screen. Data for the sgs1 mgt1 strain (AID 161);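 also: 0% = growth of cultures given vehicle only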; conditions: S. cerevisiae sgs1 mgt1 strain, hits give high values
In short: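 Growth of a repair-deficient yeast mutant was monitored after compound treatment and expressed as inhibition relative to vehicle-treated cultures.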

[4] = NCI Yeast Anticancer Drug Screen. Data for the cln2 rad14 strain (AID 165);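 also: 0% = growth equal to vehicle treated cultures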; conditions: S. cerevisiae cln2 rad14 strain, hits give high values
In short: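 Yeast carrying cln2 and rad14 alterations (cell cycle control and DNA damage repair) were exposed to compounds. Growth inhibition was measured against vehicle-treated controls.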

[5] = NCI Yeast Anticancer Drug Screen. Data for the bub3 strain (AID 167); conditions: S. cerevisiae bub3 mutant strain, hits give high values
In short: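 Growth of a checkpoint-deficient yeast mutant is measured after compound exposure. Values represent inhibition relative to vehicle.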

[6] = NCI Yeast Anticancer Drug Screen. Data for the mlh1 rad18 strain (AID 175); conditions: S. cerevisiae mlh1 rad18 strain growth inhibition, hits give high values
In short: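 Growth inhibition of the yeast strain was measured after compound exposure and expressed relative to vehicle-treated controls. The strain carries defined defects in DNA damage repair.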

[7] = at 5.0 µM (retest, dose inferred, filed as 0.5)
[8] = at 50.0 µM (retest, dose inferred, filed as 5.0)

Compound | growth inhibition [1, 7] | growth inhibition [1, 8] | growth inhibition ([1]; at 50.0 µM) | growth inhibition [2, 7] | growth inhibition [2, 8] | growth inhibition ([2]; at 50.0 µM) | growth inhibition [3, 7] | growth inhibition [3, 8] | growth inhibition ([3]; at 50.0 µM) | growth inhibition [4, 7] | growth inhibition [4, 8] | growth inhibition ([4]; at 50.0 µM) | growth inhibition [5, 7] | growth inhibition [5, 8] | growth inhibition ([5]; at 50.0 µM) | growth inhibition [6, 7] | growth inhibition [6, 8] | growth inhibition ([6]; at 50.0 µM)
Oc1cc(CNCc2ccccc2)c(O)c(CNCc2ccccc2)c1 | 10% | 10% | -4% | 17% | 24% | 31.9% | 5% | 11% | 5.25% | 3% | -13% | 38.2% | -1% | -4% | 1.95% | 8% | 15% | 17%
Cc1c[nH]c(C(=O)O)c1-c1ccc2c(-c3ccccc3)nc3ccccc3n12 | 14% | 96% (active) | 82.8% (active) | 11% | 99% (active) | 91% (active) | 10% | 99% (active) | 89.4% (active) | 8% | 99% (active) | 89% (active) | 13% | 99% (active) | 85.9% (active) | 12% | 95% (active) | 91.8% (active)
BrC1CCCCCC1 | 2% | 10% | 51.9% | 3% | 16% | 34.5% | 1% | 22% | 57.4% | 6% | 14% | 27.4% | 5% | 35% | 37% | 6% | 24% | 81.7% (active)
N#Cc1c(-c2ccc(Cl)cc2)c(C#N)c(=O)n(NS(=O)(=O)c2ccccc2)c1S | 51% | 83% (active) | 39.6% | 29% | 78% (active) | 86.2% (active) | 30% | 93% (active) | 81.3% (active) | 46% | 63% | 19.4% | 50% | 88% (active) | 70.8% (active) | 36% | 71% (active) | 77.5% (active)
CN(C)/N=C1\CC(c2ccccc2)C(C#N)(C#N)C1(C#N)C#N (configuration not stated) | 41% | 99% (active) | 89.3% (active) | 51% | 100% (active) | 89% (active) | 42% | 100% (active) | 88.5% (active) | 39% | 99% (active) | 88.5% (active) | 56% | 100% (active) | 89.6% (active) | 51% | 99% (active) | 91.5% (active)
Brc1ccc(N2COc3ccc4ccccc4c3C2)cc1 | 9% | -23% | 19.2% | 19% | -1% | 35.5% | 16% | -4% | 62.4% | -17% | -3% | 0.95% | 9% | -3% | 77.9% (active) | 16% | 2% | 46.4%
O=C(N/N=C/c1ccccn1)c1ccccc1[O-].O=C(N/N=C/c1ccccn1)c1ccccc1[O-].[Co+2] | 5% | 0% | 38.2% | 21% | 0% | 48.1% | 13% | 5% | 42.5% | 14% | 2% | 72.8% (active) | 17% | 2% | 99.2% (active) | 18% | -2% | 66.8%
CC1(C)C[C@H]2C=C(C=O)[C@]34C[C@]3(C(=O)OC4O)[C@H]2C1 (some centres not stated) | 94% (active) | 99% (active) | 92.5% (active) | 98% (active) | 100% (active) | 93.6% (active) | 98% (active) | 100% (active) | 93.2% (active) | 84% (active) | 99% (active) | 92.3% (active) | 97% (active) | 100% (active) | 92.3% (active) | 96% (active) | 97% (active) | 90.7% (active)
COC1=C(Br)C(=O)N/C1=C(\OC)c1ccccc1 | 4% | 9% | 11.3% | 4% | 1% | -8.9% | 6% | 15% | 29.9% | 6% | 0% | 37.9% | 21% | 0% | -1.65% | 2% | 4% | 6.15%
